The values below come from ChEMBL document CHEMBL1157539, “Thousands of chemical starting points for antimalarial lead identification” (Nature, 2010).

The test system of this assay is HepG2. As to the kind of experiment: GSK_TCMDC: Percent inhibition of human HepG2 cell line. Test compounds present at 10uM. In kind it is functional.
The term Inhibition denotes the change of the read-out against control, counted positive when it falls. A high value points to a response far below the control. The compound `O=C(/C=C/c1ccsc1)N1CCC(CCN2CCC(c3c[nH]c4ccccc34)CC2)CC1` returned an Inhibition of 37%.

`CCOc1ccc(-c2nonc2NC(=O)c2ccc(OC(C)C)cc2)cc1OCC`: the Inhibition is given as 13%.

In turn, `Cl.FC(F)(F)c1cc(Nc2ncnc3ccc(Br)cc23)ccc1OCc1ccccc1` yielded an Inhibition of 12%.

In the case of `Cc1nc(-c2cccc(Nc3nccc(NCC(O)c4cccc(C(F)(F)F)c4)n3)c2)cs1` (centres undefined), the Inhibition amounted to 14%.
